The record followed here is ChEMBL document CHEMBL1961873, “Compounds: GSK PKIS; Assays: Nanosyn kinase panel” (2012).

The target in test [1] is RAC-alpha serine/threonine-protein kinase (Homo sapiens) (UniProt P31749). Conditions: at 0.1 µM.
Test [2] has the same target. Conditions: at 1 µM.
Test [3] deals with RAC-beta serine/threonine-protein kinase (Homo sapiens) (UniProt P31751). Conditions: at 0.1 µM.
Test [4] shares this target. Conditions: at 1 µM.
For test [5], the target named is RAC-gamma serine/threonine-protein kinase (Homo sapiens) (UniProt Q9Y243). Conditions: at 0.1 µM.
Test [6] shares this target. Conditions: at 1 µM.
For test [7], the target named is G protein-coupled receptor kinase 6 (Homo sapiens) (UniProt P43250). Conditions: at 0.1 µM.
Test [8] has the same target. As to conditions: at 1 µM.
The target of test [9] is T1, Rhodopsin kinase GRK7 (Homo sapiens) (UniProt Q8WTQ7).
T1 sequence (whole entry): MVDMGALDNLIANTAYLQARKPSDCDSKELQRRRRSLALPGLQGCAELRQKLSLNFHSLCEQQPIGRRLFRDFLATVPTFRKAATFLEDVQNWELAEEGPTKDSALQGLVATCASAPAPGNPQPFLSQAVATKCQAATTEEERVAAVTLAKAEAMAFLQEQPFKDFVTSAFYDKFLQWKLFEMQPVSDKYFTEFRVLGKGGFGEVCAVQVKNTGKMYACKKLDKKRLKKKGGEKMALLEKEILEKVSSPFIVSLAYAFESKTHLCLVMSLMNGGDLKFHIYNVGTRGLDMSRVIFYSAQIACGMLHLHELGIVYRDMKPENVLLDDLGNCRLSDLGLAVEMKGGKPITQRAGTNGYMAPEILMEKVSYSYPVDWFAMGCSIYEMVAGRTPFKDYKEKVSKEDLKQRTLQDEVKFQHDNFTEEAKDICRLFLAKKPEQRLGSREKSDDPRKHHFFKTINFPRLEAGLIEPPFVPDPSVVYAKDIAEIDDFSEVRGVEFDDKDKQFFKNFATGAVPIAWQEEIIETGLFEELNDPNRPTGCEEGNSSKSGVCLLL
Conditions: at 0.1 µM.

In test [10] the target is T1, Rhodopsin kinase GRK7 (Homo sapiens). As to conditions: at 1 µM.
Test [11] addresses Serine/threonine-protein kinase MRCK alpha (Homo sapiens) (UniProt Q5VT25). As to conditions: at 0.1 µM.
Test [12] has the same target. As to conditions: at 1 µM.
For test [13], the target named is Serine/threonine-protein kinase MRCK beta (Homo sapiens) (UniProt Q9Y5S2). Conditions: at 0.1 µM.
The target is the same in test [14]. As to conditions: at 1 µM.
For test [15], the target named is Ribosomal protein S6 kinase alpha-5 (Homo sapiens) (UniProt O75582). Conditions: at 0.1 µM.
The target is the same in test [16]. As to conditions: at 1 µM.
In test [17] the target is Ribosomal protein S6 kinase alpha-4 (Homo sapiens) (UniProt O75676). Conditions: at 0.1 µM.
The target is the same in test [18]. As to conditions: at 1 µM.
Test [19] concerns the target Ribosomal protein S6 kinase beta-1 (Homo sapiens) (UniProt P23443). As to conditions: at 0.1 µM.
Test [20] has the same target. As to conditions: at 1 µM.

Ribosomal protein S6 kinase alpha-5 (Homo sapiens), sequence (O75582 whole entry, looked up): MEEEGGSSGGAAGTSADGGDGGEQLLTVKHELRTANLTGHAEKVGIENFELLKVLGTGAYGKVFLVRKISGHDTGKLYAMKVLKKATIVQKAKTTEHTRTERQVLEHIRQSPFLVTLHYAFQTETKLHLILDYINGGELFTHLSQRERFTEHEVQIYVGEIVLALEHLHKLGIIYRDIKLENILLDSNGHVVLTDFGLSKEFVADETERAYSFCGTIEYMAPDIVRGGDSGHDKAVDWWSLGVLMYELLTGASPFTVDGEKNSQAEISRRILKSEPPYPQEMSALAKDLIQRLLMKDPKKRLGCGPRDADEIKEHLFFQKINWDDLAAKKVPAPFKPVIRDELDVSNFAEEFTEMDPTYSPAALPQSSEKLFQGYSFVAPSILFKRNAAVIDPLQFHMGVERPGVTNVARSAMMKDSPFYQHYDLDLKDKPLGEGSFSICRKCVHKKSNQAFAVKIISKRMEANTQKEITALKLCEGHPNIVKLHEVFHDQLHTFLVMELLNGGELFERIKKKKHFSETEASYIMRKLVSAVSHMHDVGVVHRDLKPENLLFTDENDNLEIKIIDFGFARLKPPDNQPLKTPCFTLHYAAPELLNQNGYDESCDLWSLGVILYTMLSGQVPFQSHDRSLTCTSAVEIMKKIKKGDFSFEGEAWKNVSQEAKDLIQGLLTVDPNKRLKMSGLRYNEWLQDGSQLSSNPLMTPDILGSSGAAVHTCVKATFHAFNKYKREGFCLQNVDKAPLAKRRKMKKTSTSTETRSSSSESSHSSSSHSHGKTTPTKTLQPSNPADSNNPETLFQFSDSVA
Ribosomal protein S6 kinase alpha-4 (Homo sapiens), sequence (O75676 whole entry, looked up): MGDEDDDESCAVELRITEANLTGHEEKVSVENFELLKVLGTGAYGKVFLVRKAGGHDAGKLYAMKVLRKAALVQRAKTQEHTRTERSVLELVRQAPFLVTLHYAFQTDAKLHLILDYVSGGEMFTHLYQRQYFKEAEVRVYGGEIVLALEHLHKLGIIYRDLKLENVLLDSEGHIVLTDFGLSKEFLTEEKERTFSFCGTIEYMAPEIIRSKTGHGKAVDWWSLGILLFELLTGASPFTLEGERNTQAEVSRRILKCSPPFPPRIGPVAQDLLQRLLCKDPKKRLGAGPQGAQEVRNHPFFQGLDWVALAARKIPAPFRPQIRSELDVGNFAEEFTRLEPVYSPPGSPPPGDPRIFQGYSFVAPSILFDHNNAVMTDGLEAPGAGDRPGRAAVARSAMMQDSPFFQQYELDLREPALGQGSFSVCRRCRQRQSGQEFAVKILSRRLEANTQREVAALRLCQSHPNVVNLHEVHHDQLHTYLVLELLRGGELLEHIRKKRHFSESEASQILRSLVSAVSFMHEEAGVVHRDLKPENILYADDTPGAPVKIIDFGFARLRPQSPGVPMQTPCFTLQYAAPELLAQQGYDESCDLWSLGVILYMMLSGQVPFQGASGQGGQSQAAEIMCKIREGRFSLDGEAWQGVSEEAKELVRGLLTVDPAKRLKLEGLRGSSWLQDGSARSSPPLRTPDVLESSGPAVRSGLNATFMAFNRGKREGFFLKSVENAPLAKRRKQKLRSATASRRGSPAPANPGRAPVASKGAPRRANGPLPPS
RAC-alpha serine/threonine-protein kinase (Homo sapiens), sequence (P31749 whole entry): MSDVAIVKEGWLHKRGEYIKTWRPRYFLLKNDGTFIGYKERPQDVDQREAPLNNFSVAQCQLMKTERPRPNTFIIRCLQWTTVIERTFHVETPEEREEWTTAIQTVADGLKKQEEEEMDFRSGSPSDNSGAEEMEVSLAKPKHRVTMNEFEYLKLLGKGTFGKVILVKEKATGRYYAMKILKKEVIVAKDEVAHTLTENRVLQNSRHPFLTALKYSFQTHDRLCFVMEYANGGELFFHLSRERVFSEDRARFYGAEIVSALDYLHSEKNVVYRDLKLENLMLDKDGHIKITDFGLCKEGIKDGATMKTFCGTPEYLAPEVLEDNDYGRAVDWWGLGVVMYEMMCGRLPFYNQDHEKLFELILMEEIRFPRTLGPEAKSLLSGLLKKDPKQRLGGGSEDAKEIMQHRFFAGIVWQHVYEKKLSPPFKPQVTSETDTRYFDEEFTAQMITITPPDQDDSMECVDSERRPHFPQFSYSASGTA
Ribosomal protein S6 kinase beta-1 (Homo sapiens), sequence (P23443 whole entry, looked up): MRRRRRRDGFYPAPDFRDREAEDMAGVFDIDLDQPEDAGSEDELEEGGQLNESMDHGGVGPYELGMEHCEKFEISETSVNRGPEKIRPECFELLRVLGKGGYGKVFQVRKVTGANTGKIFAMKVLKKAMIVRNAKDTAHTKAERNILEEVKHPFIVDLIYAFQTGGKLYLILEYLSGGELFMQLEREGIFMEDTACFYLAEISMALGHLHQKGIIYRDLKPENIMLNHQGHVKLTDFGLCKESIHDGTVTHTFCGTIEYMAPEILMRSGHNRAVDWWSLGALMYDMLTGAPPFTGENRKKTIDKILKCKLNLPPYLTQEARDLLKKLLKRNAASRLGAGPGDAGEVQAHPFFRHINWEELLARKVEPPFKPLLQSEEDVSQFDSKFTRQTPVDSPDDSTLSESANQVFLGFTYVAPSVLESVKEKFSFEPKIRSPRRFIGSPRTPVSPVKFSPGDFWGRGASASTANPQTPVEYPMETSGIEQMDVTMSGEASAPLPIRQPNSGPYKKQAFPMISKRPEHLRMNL
Serine/threonine-protein kinase MRCK beta (Homo sapiens), sequence (Q9Y5S2 whole entry): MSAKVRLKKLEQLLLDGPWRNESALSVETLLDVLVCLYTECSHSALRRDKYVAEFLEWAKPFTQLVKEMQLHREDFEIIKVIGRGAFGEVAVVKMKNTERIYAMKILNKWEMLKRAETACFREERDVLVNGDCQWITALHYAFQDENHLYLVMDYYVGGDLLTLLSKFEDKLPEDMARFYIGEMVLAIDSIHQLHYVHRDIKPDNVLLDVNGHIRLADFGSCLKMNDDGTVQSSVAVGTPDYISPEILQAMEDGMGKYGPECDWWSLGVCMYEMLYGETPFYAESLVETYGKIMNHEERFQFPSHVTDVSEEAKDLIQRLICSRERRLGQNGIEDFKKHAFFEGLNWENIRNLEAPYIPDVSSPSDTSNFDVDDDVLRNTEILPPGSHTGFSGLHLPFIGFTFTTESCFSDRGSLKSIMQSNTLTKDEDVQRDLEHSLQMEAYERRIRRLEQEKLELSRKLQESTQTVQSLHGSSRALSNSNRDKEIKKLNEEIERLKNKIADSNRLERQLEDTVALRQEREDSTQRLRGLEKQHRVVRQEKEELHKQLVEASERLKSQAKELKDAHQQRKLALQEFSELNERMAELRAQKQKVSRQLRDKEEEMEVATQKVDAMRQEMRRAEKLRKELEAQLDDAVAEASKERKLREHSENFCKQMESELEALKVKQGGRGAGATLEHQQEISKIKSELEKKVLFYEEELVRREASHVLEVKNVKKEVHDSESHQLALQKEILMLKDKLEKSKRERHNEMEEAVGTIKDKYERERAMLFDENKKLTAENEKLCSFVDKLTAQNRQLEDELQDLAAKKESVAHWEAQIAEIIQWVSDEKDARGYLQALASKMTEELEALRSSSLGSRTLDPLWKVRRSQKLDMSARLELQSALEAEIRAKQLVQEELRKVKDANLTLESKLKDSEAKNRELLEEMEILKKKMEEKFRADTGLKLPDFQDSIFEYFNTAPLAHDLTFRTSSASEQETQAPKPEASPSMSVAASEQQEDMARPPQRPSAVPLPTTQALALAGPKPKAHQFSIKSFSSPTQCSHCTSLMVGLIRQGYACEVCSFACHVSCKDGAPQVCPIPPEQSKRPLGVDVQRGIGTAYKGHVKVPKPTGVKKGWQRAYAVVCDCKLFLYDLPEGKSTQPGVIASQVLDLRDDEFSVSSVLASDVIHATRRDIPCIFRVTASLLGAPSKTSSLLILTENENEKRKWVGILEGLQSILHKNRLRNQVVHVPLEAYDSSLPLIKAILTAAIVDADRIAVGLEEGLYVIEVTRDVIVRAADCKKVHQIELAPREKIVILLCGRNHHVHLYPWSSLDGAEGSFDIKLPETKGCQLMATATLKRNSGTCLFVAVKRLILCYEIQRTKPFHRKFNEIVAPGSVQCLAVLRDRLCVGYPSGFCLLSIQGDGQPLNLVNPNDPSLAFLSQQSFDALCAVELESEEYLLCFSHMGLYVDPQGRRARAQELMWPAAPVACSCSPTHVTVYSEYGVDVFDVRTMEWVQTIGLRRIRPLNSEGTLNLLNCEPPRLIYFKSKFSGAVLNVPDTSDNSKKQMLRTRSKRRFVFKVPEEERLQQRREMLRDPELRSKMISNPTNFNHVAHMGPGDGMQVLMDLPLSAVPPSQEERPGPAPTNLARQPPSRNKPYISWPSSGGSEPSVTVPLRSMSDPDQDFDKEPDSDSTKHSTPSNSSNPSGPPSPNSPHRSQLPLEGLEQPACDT
RAC-gamma serine/threonine-protein kinase (Homo sapiens), sequence (Q9Y243 whole entry): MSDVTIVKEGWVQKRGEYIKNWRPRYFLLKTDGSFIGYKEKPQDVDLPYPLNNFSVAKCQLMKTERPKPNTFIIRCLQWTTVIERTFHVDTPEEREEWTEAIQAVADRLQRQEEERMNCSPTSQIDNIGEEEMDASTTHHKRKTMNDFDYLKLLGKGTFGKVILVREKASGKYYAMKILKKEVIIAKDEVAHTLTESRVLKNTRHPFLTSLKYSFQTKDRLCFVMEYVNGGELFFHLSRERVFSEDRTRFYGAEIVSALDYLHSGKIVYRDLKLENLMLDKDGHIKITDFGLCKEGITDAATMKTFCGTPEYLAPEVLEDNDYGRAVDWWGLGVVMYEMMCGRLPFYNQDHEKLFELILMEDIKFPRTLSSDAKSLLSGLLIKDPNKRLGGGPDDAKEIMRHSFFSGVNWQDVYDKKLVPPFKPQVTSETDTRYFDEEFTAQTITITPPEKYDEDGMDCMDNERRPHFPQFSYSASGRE

Consider `COc1cc2ncn(-c3cc(OCc4ccccc4C(F)(F)F)c(C(=O)N(C)C)s3)c2cc1OC`, for which the inhibition in test [1] is -0.4%; in test [2], -0.11%; in test [3] it was -0.31%; in test [4] it was 0.45%; in test [5], 0.89%; in test [6] it was 1.26%. For the same compound, the inhibition in [7] is -0.42%; in test [8], 0.69%; in test [9] it was -2.57%; in [10], 3.66%; in [11], 0.01%; in test [12] it was 0.75%. Further, the inhibition is -1.11% in test [13]; 1.24% in [14]; -0.57% in test [15]; -0.4% in [16]; 0.13% in [17]; 0.89% in test [18]. Besides, the inhibition in test [19] is -0.55%; in [20], -1.48%.
With `Cc1cccc2c1NC(=O)/C2=N\Nc1ccc(S(N)(=O)=O)cc1`, the inhibition in [1] turned out to be 1.04%; in test [2], 1.19%; in test [3], 2.18%; in test [4] it was 1.39%; in [5], 1.07%; in test [6], 1.15%. The inhibition in [7] is 2.1%; in test [8] it was 3.62%; in [9] it was 1.49%; in test [10] it was -6.16%; in test [11], -1.02%; in test [12] it was -1.52%. The inhibition in test [13] worked out at 1.33%; in test [14], 2.51%; in test [15] it was 2.97%; in test [16] it was 4.06%; in test [17], 1.89%; in test [18], 3.82%. The results for the inhibition in test [19] and in test [20] were 1.66% and 2.26%, respectively.
Regarding `COc1cc2c(cc1Nc1nc(Nc3ccsc3C(N)=O)c3cc[nH]c3n1)N(C(=O)CN(C)C)CCC2(C)C`, the inhibition was 1.26% in test [1]; 0.48% in test [2]; 2.13% in test [3]; 2.14% in test [4]; 0.83% in test [5]; 2.54% in [6]. The inhibition in [7] was 49.5%; in [8], 87.2%; in test [9], 34.2%; in test [10], 63.2%; in test [11], 2.48%; in test [12] it was 6.74%. Further, the inhibition is 4.54% in test [13]; 14.9% in [14]; 4.6% in test [15]; 8.3% in test [16]; 5.18% in test [17]; 13.8% in [18]. Moreover, the inhibition in [19] was 2.7%; in test [20] it was 4.93%.
`Cc1ccc(O)cc1Nc1ccnc2cc(-c3ccccn3)ccc12`: the inhibition in test [1] was found to be 1.31%; in test [2], 1.02%; in test [3], 2.69%; in [4], 2.45%; in test [5] it was 1.16%; in [6], 2.32%. Besides, the inhibition in test [7] was 1.43%; in test [8] it was -3.7%; in test [9] it was 4%; in test [10] it was -2.85%; in test [11], 0.02%; in test [12], -2.04%. Moreover, the inhibition in test [13] is 1.37%; in test [14], 0.2%; in test [15] it was 4.25%; in test [16], 3.29%; in [17], 0.94%; in test [18] it was 2.96%. The inhibition came to 1.62% in test [19] and 1.87% in test [20].
Take `CCN(CC)S(=O)(=O)c1ccc(OC)c(Nc2ncc(-c3ccccc3)o2)c1`: the inhibition was 0.87% in test [1]; -0.4% in [2]; 0.37% in test [3]; 0.18% in test [4]; 2.3% in [5]; -1.03% in test [6]. The inhibition in test [7] is 1.87%; in test [8], -0.46%; in test [9] it was 3.17%; in test [10], -3.96%; in test [11], 1.92%; in [12], 0.2%. For the same compound, the inhibition in test [13] was -0.21%; in [14], -0.04%; in test [15] it was 3.03%; in [16] it was 6.51%; in test [17] it was 0.54%; in test [18], 1.06%. Besides, the inhibition was determined as 1.32% in test [19] and 0.49% in [20].
As to `Fc1ccc(-c2cc(-c3c[nH]nc3-c3ccccn3)ccn2)cc1`, the inhibition came to 0.11% in test [1]; 0.95% in test [2]; 1.68% in test [3]; 2.45% in test [4]; 0.98% in test [5]; 1.5% in test [6]. In addition, the inhibition in test [7] is 7.85%; in test [8], 15.7%; in test [9], 3.52%; in test [10], 13.4%; in test [11], -0.62%; in test [12], 2.14%. Besides, the inhibition in test [13] is -1.2%; in test [14] it was -2.11%; in [15] it was 2.42%; in test [16], 1.68%; in test [17], 2.17%; in test [18], 3.21%. Further, the figures for the inhibition in test [19] and in test [20] were 0.99% and 2.4%, respectively.
